Test results as given in PubChem BioAssay (NCI).
This is part of a sample that, as a whole, favours compounds with a hit. Of some 79,000 tested, about 15% had one in any assay. Calls of active or inactive are those of the source. Cut-off read from the data, not from the text of the source: active = growth inhibition above about 70%; inactive = the rest.

Experiments:
[1] = NCI Yeast Anticancer Drug Screen. Data for the rad50 strain (AID 155);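 note: 0% = growth of vehicle-only cultures of the same strain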; details: S. cerevisiae rad50 strain growth inhibition, hits give high values
In short: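 Readout: growth inhibition relative to vehicle-treated cultures. Compound exposure was carried out in a genetically defined yeast strain deficient in DNA damage repair.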

[2] = NCI Yeast Anticancer Drug Screen. Data for the mec2-1 strain (AID 157); details: S. cerevisiae mec2-1 strain, hits give high values
In short: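 Strain: mec2-1 (DNA repair/cell cycle alteration). Compound exposure, then growth measured; inhibition expressed relative to vehicle.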

[3] = NCI Yeast Anticancer Drug Screen. Data for the sgs1 mgt1 strain (AID 161);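 note: 0% = growth of cultures given vehicle only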; details: S. cerevisiae sgs1 mgt1 strain, hits give high values
In short: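 Read-out: growth inhibition vs vehicle controls. Cells: mutant yeast strain deficient in DNA damage repair.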

[4] = NCI Yeast Anticancer Drug Screen. Data for the cln2 rad14 strain (AID 165);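 note: 0% = growth equal to vehicle treated cultures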; details: S. cerevisiae cln2 rad14 strain, hits give high values
In short: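 Compounds are applied to the cln2 rad14 yeast strain, and growth is then compared with that of vehicle-treated cultures to give inhibition.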

[5] = NCI Yeast Anticancer Drug Screen. Data for the bub3 strain (AID 167); details: S. cerevisiae bub3 mutant strain, hits give high values
In short: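 Readout: yeast growth inhibition, expressed relative to vehicle-only wells. The test organism is a mutant strain from a panel with lesions in DNA repair or checkpoint genes.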

[6] = NCI Yeast Anticancer Drug Screen. Data for the mlh1 rad18 strain (AID 175); details: S. cerevisiae mlh1 rad18 strain growth inhibition, hits give high values
In short: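 Read-out is yeast growth inhibition, calculated against vehicle-only controls. The compound was applied to a strain engineered with DNA damage repair alterations.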

[7] = at 5.0 µM (retest, dose inferred, filed as 0.5)
[8] = at 50.0 µM (retest, dose inferred, filed as 5.0)

Measured: growth inhibition

Oc1c(Cl)c(Cl)c(O)c2c1CCCC2
inactive: [1]; [7] 46% | [2]; [7] 67% | [3]; [7] 69% | [4]; [7] 14% | [5]; [7] 65%
active: [1]; [8] 98% | [1]; at 50.0 µM 99.3% | [2]; [8] 99% | [2]; at 50.0 µM 99.5% | [3]; [8] 99% | [3]; at 50.0 µM 99.2% | [4]; [8] 99% | [4]; at 50.0 µM 98.9% | [5]; [8] 98% | [5]; at 50.0 µM 99.5% | [6]; [7] 78% | [6]; [8] 99% | [6]; at 50.0 µM 99.4%

CCOC(=O)c1[nH]n(-c2ccccc2)c(=O)c1/C=N/C(=S)N=Nc1c(O)[nH]c2ccccc12
inactive: [1]; [7] -9% | [1]; [8] -9% | [1]; at 50.0 µM -2.3% | [2]; [7] -21% | [2]; [8] -17% | [2]; at 50.0 µM -23.4% | [3]; [7] -7% | [3]; [8] -4% | [3]; at 50.0 µM -22.6% | [4]; [7] -18% | [4]; [8] -20% | [4]; at 50.0 µM 28.1% | [5]; [7] -13% | [5]; [8] 2% | [5]; at 50.0 µM -15.8% | [6]; [7] -1% | [6]; [8] -2% | [6]; at 50.0 µM -35.7%

CCCCN(CCCC)CCCC(O)c1c2ccc(Cl)cc2nc2ccc(OC)cc12 (centres undefined)
active: [6]; at 50.0 µM 70.7%
inactive: [1]; [7] 1% | [1]; [8] 24% | [1]; at 50.0 µM 18.1% | [2]; [7] -1% | [2]; [8] 5% | [2]; at 50.0 µM 30% | [3]; [7] 26% | [3]; [8] 11% | [3]; at 50.0 µM 18.9% | [4]; [7] -3% | [4]; [8] 0% | [4]; at 50.0 µM 25.6% | [5]; [7] 3% | [5]; [8] 10% | [5]; at 50.0 µM 47.8% | [6]; [7] 3% | [6]; [8] 23%

ClC(Cl)(Cl)/C=C/c1cnc2ccccc2n1
inactive: [1]; [7] 2% | [1]; at 50.0 µM 15.6% | [2]; [7] 1% | [2]; at 50.0 µM 5.95% | [3]; [7] 1% | [3]; at 50.0 µM 49.3% | [4]; [7] -3% | [4]; at 50.0 µM -2% | [5]; [7] -3% | [6]; [7] 3% | [6]; at 50.0 µM 30.2%
active: [1]; [8] 99% | [2]; [8] 99% | [3]; [8] 99% | [4]; [8] 99% | [5]; [8] 99% | [5]; at 50.0 µM 85.7% | [6]; [8] 99%

O=C(O)c1ccc(C(=O)c2ccccc2C(=O)O)cc1
inactive: [1]; [7] -3% | [1]; [8] -4% | [2]; [7] -5% | [2]; [8] -2% | [3]; [7] -1% | [3]; [8] -1% | [4]; [7] -2% | [4]; [8] -7% | [5]; [7] 0% | [5]; [8] -1% | [6]; [7] 1% | [6]; [8] 0%
active: [1]; at 50.0 µM 99.3% | [2]; at 50.0 µM 99.7% | [3]; at 50.0 µM 99.4% | [4]; at 50.0 µM 98.5% | [5]; at 50.0 µM 99.7% | [6]; at 50.0 µM 99.3%

COC(=O)C1CCN(Cc2ccccc2)CC1=O (centres undefined)
inactive: [1]; [7] 38% | [1]; [8] 57% | [2]; [7] 48% | [2]; [8] 51% | [6]; [7] 37% | [6]; [8] 47%
active: [1]; at 50.0 µM 89.3% | [2]; at 50.0 µM 92.1% | [3]; [7] 77% | [3]; [8] 100% | [3]; at 50.0 µM 93.2% | [4]; [7] 83% | [4]; [8] 100% | [4]; at 50.0 µM 90% | [5]; [7] 81% | [5]; [8] 98% | [5]; at 50.0 µM 90% | [6]; at 50.0 µM 89.9%

CCCCOC(=O)c1ccc(S(=O)(=O)c2ccc(C(=O)OCCCC)cc2)cc1
active: [5]; at 50.0 µM 77.7%
inactive: [1]; [7] 3% | [1]; [8] -6% | [1]; at 50.0 µM 1.7% | [2]; [7] 3% | [2]; [8] -3% | [2]; at 50.0 µM 28.4% | [3]; [7] 5% | [3]; [8] -18% | [3]; at 50.0 µM 10% | [4]; [7] 5% | [4]; [8] -11% | [4]; at 50.0 µM -13.1% | [5]; [7] 4% | [5]; [8] -1% | [6]; [7] 2% | [6]; [8] -3% | [6]; at 50.0 µM 11.1%

COc1ncnc2nc(SC)[nH]c12
active: [1]; at 50.0 µM 99.7% | [2]; at 50.0 µM 99.8% | [3]; at 50.0 µM 99.6% | [4]; at 50.0 µM 99.7% | [5]; at 50.0 µM 99.7% | [6]; at 50.0 µM 99.5%
inactive: [1]; [7] -1% | [1]; [8] -2% | [2]; [7] 1% | [2]; [8] -2% | [3]; [7] -1% | [3]; [8] -4% | [4]; [7] 0% | [4]; [8] -2% | [5]; [7] -1% | [5]; [8] -4% | [6]; [7] 0% | [6]; [8] -4%

CC(C)c1cc(C(C)C)c(Cl)c(Cl)c1O (tested in a mixture with another compound)
inactive: [1]; [7] 1% | [1]; [8] 44% | [2]; [7] 3% | [3]; [7] 6% | [4]; [7] 5% | [5]; [7] 0% | [6]; [7] -1% | [6]; [8] 14%
active: [1]; at 50.0 µM 99.3% | [2]; [8] 100% | [2]; at 50.0 µM 99.5% | [3]; [8] 98% | [3]; at 50.0 µM 99.5% | [4]; [8] 73% | [4]; at 50.0 µM 98.9% | [5]; [8] 77% | [5]; at 50.0 µM 87.5% | [6]; at 50.0 µM 84.5%

O=C(c1cccs1)N(C(=S)N1CCN(c2ccccn2)CC1)C1CCCCC1
inactive: [1]; [7] 4% | [1]; [8] 66% | [1]; at 50.0 µM 54.5% | [2]; [7] -8% | [2]; [8] 61% | [2]; at 50.0 µM 54.8% | [3]; [7] 8% | [3]; [8] 31% | [3]; at 50.0 µM 67.2% | [4]; [7] 15% | [4]; [8] 44% | [4]; at 50.0 µM 38.8% | [5]; [7] 2% | [5]; [8] 31% | [5]; at 50.0 µM 68.6% | [6]; [7] 8% | [6]; [8] 29% | [6]; at 50.0 µM 49.6%

COc1ccc(C2CC(c3sc(Nc4ccc(C)cc4)nc3C)=NN2)cc1 (centres undefined)
inactive: [1]; [7] -1% | [1]; [8] 20% | [2]; [7] -33% | [2]; [8] 60% | [2]; at 50.0 µM 62% | [3]; [7] -2% | [3]; [8] 16% | [4]; [7] -1% | [4]; [8] 38% | [4]; at 50.0 µM 69.1% | [5]; [7] -4% | [5]; [8] 32% | [5]; at 50.0 µM 12.2% | [6]; [7] -2% | [6]; [8] 31% | [6]; at 50.0 µM 59.9%
active: [1]; at 50.0 µM 80.3% | [3]; at 50.0 µM 71.4%

CCc1ccccc1SC(C)=O
active: [2]; [8] 70% | [5]; [8] 77% | [5]; at 50.0 µM 80.9%
inactive: [1]; [7] 6% | [1]; [8] 55% | [1]; at 50.0 µM 29.9% | [2]; [7] 13% | [2]; at 50.0 µM 62% | [3]; [7] 3% | [3]; [8] 42% | [3]; at 50.0 µM 44.5% | [4]; [7] 11% | [4]; [8] 69% | [4]; at 50.0 µM 59.9% | [5]; [7] 7% | [6]; [7] 1% | [6]; [8] 60% | [6]; at 50.0 µM 65.3%

COC(=O)Cc1nc2ccccc2s1
inactive: [1]; [7] 1% | [2]; [7] -9% | [3]; [7] 11% | [4]; [7] 13% | [5]; [7] -10% | [6]; [7] -2%
active: [1]; [8] 99% | [1]; at 50.0 µM 99.2% | [2]; [8] 100% | [2]; at 50.0 µM 99.5% | [3]; [8] 92% | [3]; at 50.0 µM 99.3% | [4]; [8] 96% | [4]; at 50.0 µM 97.3% | [5]; [8] 100% | [5]; at 50.0 µM 98.5% | [6]; [8] 76% | [6]; at 50.0 µM 99%
